Rows were chosen to be rich in hits. Some 19% of all compounds tested hit in one or more screens of this group.
TDP1 block: TDP1 (human) enzyme inhibition. Q9NUW8. recombinant TDP1, AlphaScreen DNA substrate cleavage. Potency, µM (doses to about 130 µM), without a hit: top-dose activity change, negative = inhibition, usual class: inhibitors. 0.28% of 350,000 active. AID 485290; note: potency is the fitted concentration of half-maximal effect; nearly all actives have a fitted effect of over 40% in size
Target sequence (Q9NUW8 whole entry, looked up): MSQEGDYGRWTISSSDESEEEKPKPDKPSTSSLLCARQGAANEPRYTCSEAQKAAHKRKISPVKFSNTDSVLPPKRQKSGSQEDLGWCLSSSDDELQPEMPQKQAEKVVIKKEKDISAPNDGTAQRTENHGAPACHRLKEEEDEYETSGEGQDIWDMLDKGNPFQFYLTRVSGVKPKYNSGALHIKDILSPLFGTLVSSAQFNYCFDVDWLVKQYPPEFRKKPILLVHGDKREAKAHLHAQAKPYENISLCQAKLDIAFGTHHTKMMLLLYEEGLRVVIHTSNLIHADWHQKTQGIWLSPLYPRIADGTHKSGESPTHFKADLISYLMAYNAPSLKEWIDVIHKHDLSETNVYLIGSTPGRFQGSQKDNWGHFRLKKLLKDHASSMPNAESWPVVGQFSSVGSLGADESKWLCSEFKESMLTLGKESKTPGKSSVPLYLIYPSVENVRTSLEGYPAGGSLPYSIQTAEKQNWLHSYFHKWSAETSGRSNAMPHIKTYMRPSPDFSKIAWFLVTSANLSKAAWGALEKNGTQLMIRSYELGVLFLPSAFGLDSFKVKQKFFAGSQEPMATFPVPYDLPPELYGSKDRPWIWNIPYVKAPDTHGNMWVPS
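AlphaScreen read-out: signal falls as enzyme removes the 3' tyrosine-FITC from a 5'-biotinylated DNA oligo (15 nM, 5 min, RT). Enzyme was E. coli-made recombinant Tdp1 at 1 nM, exposed to compound for 15 min beforehand; beads 10 ug/ml, 10 min.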
TDP1 cell noCPT: qHTS for Inhibitors of human tyrosyl-DNA phosphodiesterase 1 (TDP1): qHTS in cells in absence of CPT; DT40 Tdp1-/- hTDP1 cells, no CPT, ATP luminescence, 48 h; Potency, µM (series often up to 46.2 µM), without a hit: top-dose activity change, negative = growth inhibition, usual class: inhibitors; 15% of 420,000 active; note: potency is the fitted concentration of half-maximal effect; nearly all actives have a fitted effect of over 55% in size
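No-CPT arm: Tdp1-/-;hTDP1 DT40 cells (400/well) plus compounds, incubated ≥48 hr at 37 °C. Readout CellTiter-Glo luminescence.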
ELG1 DNA repair: inhibitors of ELG1-dependent DNA repair in HEK293T cells; HEK293T ELG1-luciferase reporter, luminescence, 16 h; DNA damage induced by 5-fluorouridine; Potency, µM (highest dose often 46.1 µM), inactives show at the highest dose activity change, negative = inhibition, actives largely listed as inhibitors; 2.3% of 330,000 active; AID 504467; note: potency is the fitted concentration of half-maximal effect; nearly all actives have a fitted effect of over 55% in size
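Cells (2,000 per well) received 5-fluorouridine plus test compound or DMSO and were incubated 16 hr at 37 °C, 5% CO2. Luciferase activity was read by luminescence 30 min after ONE-Glo addition; signal suppression marked inhibition of damage-induced ELG1 function.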
DT40 TDP1 CPT: DT40-hTDP1 cell growth loss with CPT. chicken DT40 Tdp1-/-;hTDP1 cells + 20 nM CPT, ATP luminescence, 48 h. Potency, µM (titrated, usually from 46.2 µM), without a hit: at the highest dose activity change, negative = growth inhibition, most hits filed as inhibitors. 12% of 420,000 active; note: potency is the fitted concentration of half-maximal effect; nearly all actives have a fitted effect of over 55% in size
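Chicken DT40 Tdp1-/- cells stably complemented with human TDP1 were seeded at 400 cells/well in medium containing 20 nM camptothecin, exposed to pin-transferred compounds, and grown at 37 °C for at least 48 hr. Viability was read as ATP luminescence.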
Giardia kill: kills Giardia lamblia. 0.15% of 340,000 active. activity change, % at 7.66 µM, hits read low. Giardia lamblia trophozoite viability. AID 540267; in the data active = activity change below about -80%; inconclusive = between about -30% and that limit;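 note: parasites exposed to compound for two days anaerobically before the ATP read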
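ATP-content bioluminescence gauges trophozoite survival. Cells (100/well) receive compound and incubate anaerobically for 48 hrs at 37 deg C; detection reagent follows for 15-30 min at room temperature.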
IL-1B inflam inh: inhibitors of inflammasome signaling (IL-1 beta secretion). activity change, % at 57.5 µM. THP-1 LPS/ATP IL-1B secretion, AlphaLISA, 16 h; hits give low values. 4.7% of 360,000 active; in the data active = activity change below about -50%; inconclusive = mostly about -30% to -49%
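Secreted IL-1B measured by AlphaLISA bead assay after 16 h compound exposure of THP-1 cells; compounds (final up to 57.5 uM) added 1 h before LPS (250 ng/mL) and ATP (1.25 mM) stimulation; lower signal means less secretion.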
* marks the source's active call; other numbers are inactive results; ? = inconclusive; nt = no result shown; [ ] = another dose, or the depositor's remark. Unless noted, calls come from the whole dose curve; as a rule, active = well fitted curve in the direction sought with a large enough effect; inconclusive = small, poorly fitted or top-dose-only effect, or another doubt; inactive = no such curve, though single readings can be large; an effect the other way counts as inactive or inconclusive. % is set by controls: 0 for no effect and ±100 for the full control effect.

SMILES	TDP1 block	TDP1 cell noCPT	ELG1 DNA repair	DT40 TDP1 CPT	Giardia kill	IL-1B inflam inh
Cc1cccc(NC(=S)NC2CCCCC2)n1	nt	?	11%	26µM*	-10	45
CCN(CC)CCOc1ccc(-c2nc3cc(Cl)ccc3s2)cc1	3%	4.7µM*	nt	4.7µM*	nt	nt
CC(=O)c1cn(-c2ccc(Cl)cc2)c(=O)[nH]c1=O	nt	5%	2%	25%	-6	19
CC(=O)N1CCc2cc(S(=O)(=O)CCC(=O)Nc3ccc(C)cc3Br)ccc21	5%	?	nt	?	nt	nt
Cc1ccc(CNC(=O)CCn2ccc3cc(S(=O)(=O)N4CCCC4)ccc32)cc1	5%	?	0%	?	23	13
COc1ccc(-c2nc3ccc(C)cn3c2NCc2ccc3c(c2)OCO3)cc1	-2%	?	?	-8%	7	-3
COc1ccc(/C=C/C(=O)OCC(=O)Nc2c(C)cccc2C)cc1	6%	-10%	8%	-15%	13	-1
Cc1sc2ncn3ncnc3c2c1C	-5%	-20%	9.2µM*	-28%	-2	-9
Cc1cc(C)c2c(NC(=O)CCl)nn(C)c2n1	0%	12µM*	?	13µM*	25	-98*
COc1ccc(-n2c(=O)c3c(C)c(C)sc3n(Cc3ccc(F)cc3)c2=O)c(OC)c1	0%	13µM*	?	3%	-2	-9
COc1ccccc1N1CCN(CC(O)COc2ccc(C)cc2C(C)(C)C)CC1 (stereo unspecified)	6%	18µM*	nt	?	-4	nt
O=C(CN1C(=O)COc2ccc(S(=O)(=O)N3CCOCC3)cc21)N1CCN(c2cccc(C(F)(F)F)c2)CC1	12%	nt	nt	nt	nt	nt
COc1ccc(Nc2ncnc3ccccc23)cc1	-1%	?	-5%	?	-18	-24
COCC(=O)Nc1cc(C(=O)N2CCN(C3CCCC3)C(=O)C2)c2c(c1)nc(-c1ccncc1)n2C	nt	-9%	nt	-6%[9.04 µM]	nt	nt
OCCN1CCN(c2ncnc3c2ncn3[C@H]2CN(Cc3ccc4c(c3)OCO4)C[C@@H](CO)O2)CC1	nt	?	nt	-36%	nt	25
CCn1ccc2cc(S(=O)(=O)N3CCCN(C(=O)Nc4ccc(C)cc4)CC3)ccc21	1%	nt	nt	nt	nt	nt
Cc1ccccc1N(C(=O)CNC(=O)c1ccco1)C(C(=O)NC1CCCCC1)c1cccnc1 (stereo unspecified)	11%	2%	7%	1%	-9	-8
COC(=O)c1sccc1S(=O)(=O)N(CC(=O)NCc1ccc(C)cc1)c1ccc(Cl)cc1	6%	?	nt	?	nt	nt
COc1cc(NC(=O)c2cc3c(Cl)nc4ccccc4c3s2)cc(OC)c1OC	5%	8.2µM*	6.5µM*	10µM*	-12	-13
Cc1csc(N=Nc2ccc(N(C)C)cc2)[n+]1[O-]	nt	9.2µM*	nt	10µM*	nt	-80*
COCCN1CCn2c(nc3cc(NC(=O)NC4CCCCC4)ccc32)C1	6%	16µM*	?	?	-10	-24
O=C(O)COCC(=O)NCc1csc2ccccc12	3%	9%	12%	-1%	4	8
O=C(NCCc1ccccc1)c1ccc(CSc2nc3ccncc3n2Cc2ccccc2F)cc1	8%	?	nt	15µM*	nt	nt
CC1(C)CC(=O)C(/C=N/n2c(C(F)(F)F)nc3ccccc3c2=O)=C(O)C1	7%	?	-13%	16µM*	5	26
COC(=O)c1c(NC(=O)c2ccccc2C(=O)O)sc2c1CCC2	nt	-8%	?	-12%	1	5
